Hits are enriched below; roughly 1.5% of the tested compounds scored in any of these assays.
IDE inh: human IDE inhibitors in live cells, primary screen, fluorescence polarization, HEK cells, FAbetaB substrate; AID 434962, 2010; Insulin-degrading enzyme (Homo sapiens), P14735; 0.41% of 320,000 active; inhibition, % at 5.59 µM; FAbetaB cleavage;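 active = percent inhibition above the average of all tested compounds plus 3 SD, set per screening campaign, cut at about 16% in these data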;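 note: IDE supplied by intact live HEK cells; FP after avidin binding of uncleaved biotin substrate so inhibition keeps polarization high; 0% = DMSO wells and 100% = 60 µM reference IDE inhibitor Ii1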
Target sequence (P14735 whole entry, looked up): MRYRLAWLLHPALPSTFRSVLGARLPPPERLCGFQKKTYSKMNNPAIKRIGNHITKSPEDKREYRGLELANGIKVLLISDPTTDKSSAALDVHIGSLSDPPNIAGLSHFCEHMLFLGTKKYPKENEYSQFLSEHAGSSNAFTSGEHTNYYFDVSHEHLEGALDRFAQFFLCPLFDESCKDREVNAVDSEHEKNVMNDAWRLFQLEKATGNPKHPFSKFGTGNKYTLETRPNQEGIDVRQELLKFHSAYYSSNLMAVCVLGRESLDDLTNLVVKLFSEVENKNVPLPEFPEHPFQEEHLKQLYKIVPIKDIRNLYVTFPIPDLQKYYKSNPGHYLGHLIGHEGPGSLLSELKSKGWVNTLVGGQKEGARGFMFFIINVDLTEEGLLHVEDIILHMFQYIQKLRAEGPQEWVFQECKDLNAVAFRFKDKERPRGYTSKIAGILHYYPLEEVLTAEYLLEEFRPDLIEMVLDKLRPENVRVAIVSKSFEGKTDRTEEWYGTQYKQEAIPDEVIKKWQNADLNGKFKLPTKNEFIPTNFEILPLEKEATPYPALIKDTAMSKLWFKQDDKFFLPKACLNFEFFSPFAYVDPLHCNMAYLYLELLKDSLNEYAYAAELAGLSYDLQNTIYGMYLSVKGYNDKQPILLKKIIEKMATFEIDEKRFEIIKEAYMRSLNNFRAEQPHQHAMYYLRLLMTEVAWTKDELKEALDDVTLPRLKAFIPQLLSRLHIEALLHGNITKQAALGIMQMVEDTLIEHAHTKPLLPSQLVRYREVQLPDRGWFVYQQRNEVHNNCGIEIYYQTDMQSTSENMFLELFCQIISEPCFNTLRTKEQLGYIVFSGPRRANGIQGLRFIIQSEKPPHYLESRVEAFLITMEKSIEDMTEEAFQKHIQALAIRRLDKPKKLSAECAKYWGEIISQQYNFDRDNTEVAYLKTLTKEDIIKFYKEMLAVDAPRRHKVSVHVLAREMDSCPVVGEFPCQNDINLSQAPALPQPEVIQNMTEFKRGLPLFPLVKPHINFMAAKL
Cardiac RTF inh: cardiac RTF calcium sensitivity inhibitors, primary screen, biochemical, IANBD-TnC fluorescence, EC70 calcium | inhibition, % at 7.15 µM | 0.12% of 340,000 active | Troponin I, cardiac muscle (Homo sapiens) + Troponin T, cardiac muscle (Homo sapiens) + … | AID 493244, 2011 | IANBD-labeled cardiac RTF, Ca2+ fluorescence;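 active = inhibition above the mean inhibition of all tested compounds plus 3 SD, cut at about 17% in these data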;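 note: assay run at fixed EC70 calcium of 1.6 mM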
IDE act: human IDE activators in live cells, primary screen, fluorescence polarization, HEK cells, FAbeta-B substrate; FAbeta-B cleavage; 0% vehicle, 100% cell-free pure enzyme wells; AID 493087, 2011; activation, % at 5.96 µM; Insulin-degrading enzyme (Homo sapiens), P14735; 0.073% of 340,000 active;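 active = activation above the mean of all tested compounds plus 3 SD, set per screening campaign, cut at about 17% in these data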
CRFBP-R2 block: antagonists of CRF-BP/CRF-R2 complex, primary screen, cell-based, HEK293, calcium dye fluorescence, uHTS | CRF-induced calcium fluorescence | inhibition, % at 11.8 µM | 0.59% of 350,000 active;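 active = inhibition of the ligand-induced calcium signal above about 50% at the single tested concentration, limit read from the data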
cardiac RTF act: cardiac RTF calcium sensitivity activators, primary screen, biochemical, IANBD-TnC fluorescence, EC20 calcium; Troponin I, cardiac muscle (Homo sapiens) + Troponin T, cardiac muscle (Homo sapiens) + …; IANBD-labeled TnC RTF fluorescence at EC20 calcium; 0% EC20 calcium, 100% full calcium; activation, % at 7.2 µM; 0.24% of 340,000 active; AID 493008, 2010;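 active = activation above the mean over all tested compounds plus 3 SD, cut at about 30% in these data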;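 note: rise in fluorescence read as greater calcium sensitivity of cardiac thin filaments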
CRFBP-R2 agonist: agonists of CRF-BP/CRF-R2 complex, primary screen, cell-based, HEK293, calcium dye fluorescence, uHTS. CRF-binding protein / CRF receptor 2 complex (human). calcium dye fluorescence (FLIPR); percent of saturating CRF peptide response. activation, % at 13.2 µM. 0.46% of 350,000 active. AID 588473, 2011;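 active = activation of at least 50%, plus an integration ratio under a set limit after plate pattern correction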;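 note: plate controls were neutral control wells without compound for no effect and CRF at EC100 for full effect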
An asterisk follows results filed as active; i = inactive; x = not tested or not shown.

SMILES	IDE inh	Cardiac RTF inh	IDE act	CRFBP-R2 block	cardiac RTF act	CRFBP-R2 agonist
Cc1ccc(-c2cc(-c3ccccc3)cc(-c3ccccc3)[n+]2-c2ccccc2)cc1	0	4	-1	-94	-3	66*
CCN(CCNc1ccc([N+](=O)[O-])c2cccnc12)S(=O)(=O)c1ccccc1	-10	2	1	18	0	-1
Cc1cc2c(C(F)(F)F)cc(=O)oc2c2c1NCCC2	5	-105	-12	-214	63*	178*
N#CC(C#N)=Cc1ccc(-c2ccccc2F)o1	-2	-36	2	-54	36*	35
Cc1ccc(OC(=O)N(C)C[C@@H]2OCc3cnnn3CCCC(=O)N([C@H](C)CO)C[C@H]2C)cc1	x	x	x	-1	x	-1
Cc1cccc(C(=O)Nc2ccc3c(c2)CC2(C(=O)N(C)C(=O)N(C)C2=O)C2CCCN32)c1 (configuration not stated)	3	1	4	-5	-4	8
Cc1ccc(-c2cc(-c3ccc(C)cc3)[n+](-c3ccccc3)c(-c3ccc(C)cc3)c2)cc1	3	-9	3	-21	1	60*
Cc1ccc(OC(=O)N(C)C[C@@H]2OCc3cnnn3CCCC(=O)N([C@@H](C)CO)C[C@@H]2C)cc1	x	x	x	60*	x	2
Cc1cc(C)c(C)c(C(O)(C(=O)O)c2ccccc2)c1 (configuration not stated)	x	x	x	-13	x	1
O=C(c1ccccc1)C1NC1c1ccccc1 (configuration not stated)	3	-4	20*	8	9	-1
CC(=O)O[C@H]1CCC2C3CC[C@H]4[C@@H](O)[C@H](O)CC[C@]4(C)C3CC[C@@]21C (some centres not stated)	x	-16	-1	-7	4	4
O=c1[nH]c(=O)n(-c2ccc(F)cc2)c(O)c1/C=C1\C=Nc2ccccc21	4	-11	-1	-47	7	102*
Cn1cc(C=C2C(=O)NC(=O)NC2=O)c2ccccc21	0	-2	2	-36	14	59*
CCC1(CC)C(=O)NC(=O)N(CCc2ccccn2)C1=O	x	1	3	-16	-1	0
O=C1NC(=S)SC1=Cc1ccc(N(CCCl)CCCl)cc1	x	-76	-36	-100	94*	88*
O=c1c2ccccc2nc(/C=C/c2ccccc2)n1-c1ccccc1O	-3	3	4	-12	2	-1
CN(C)P(=O)(NC(=O)c1cccn1C)N(C)C	-1	-20	-3	107*	15	4
CCCCCC[N+](=O)[O-]	2	4	4	12	-2	-2
CCN(CC)c1ccc(N=Cc2c(O)n(CCC3=CCCCC3)c(=O)[nH]c2=O)cc1	1	-10	4	-132	5	115*
CCN1C(=O)CC(=O)N(CC)C1=S	x	x	x	12	x	-1
COc1ccccc1C(=O)Nc1ccc2c(c1)CC1(C(=O)N(C)C(=O)N(C)C1=O)C1CCCN21 (configuration not stated)	5	-2	1	-106	-3	182*
CN1/C(=C\C=C2C(=O)NC(=S)NC2=O)C(C)(C)c2ccccc21	x	i	-204	-177	433*	215*
O=C1NC(=O)C(C2CCCCCC2)C(=O)N1	x	-4	4	-5	-2	1
c1ccc2[nH]c(CCN3CCCCC3)nc2c1	x	x	x	3	x	1
OC12CCCCC1C(c1ccccc1)NCC2 (configuration not stated)	0	3	2	-24	210*	2
SMILES	IDE inh	Cardiac RTF inh	IDE act	CRFBP-R2 block	cardiac RTF act	CRFBP-R2 agonist
Cc1ccccc1N1C(=O)NC(=O)/C(=C\c2cc(Br)c(N3CCOCC3)o2)C1=O	2	-51	-14	-112	64*	113*
CC1(C)CC(=O)CC(C)(C)N1O	x	x	x	15	x	-1
OC1(c2ccccc2)CCNC2CCCCC21 (configuration not stated)	0	5	3	-21	-2	4
O=C1NC(=O)C(=Cc2coc3ccccc3c2=O)C(=O)N1	-1	-4	-3	-45	11	71*
CCOc1ccc(N2C(=O)/C(=C/c3ccco3)C(=O)NC2=S)cc1	2	56*	2	9	-40	-2
N#CC(C#N)=Cc1ccc(-c2ccccc2)o1	0	x	x	x	x	x
CCCCCc1nc2c(c(=O)c3ccccc3n2C)c(=O)n1C1CCCCCC1	6	-6	4	-199	3	219*
c1ccc(-c2cc(-c3ccccc3)[n+](-c3ccccc3)c(-c3ccccc3)c2)cc1	2	-5	-12	-13	7	20
CCCCCc1nc2ccccc2c(=O)n1-c1ccccc1[N+](=O)[O-]	1	-8	-2	-2	4	0
CN(C(=O)Oc1cccc2ccccc12)C1C=CCC1 (configuration not stated)	x	-7	-3	6	0	-1
Cc1c(NS(=O)(=O)c2ccccc2)ccc([N+](=O)[O-])c1Cl	x	1	-3	54*	-2	29
COc1cccc2c1C(=O)c1c(O)c3c(c(O)c1C2=O)CC(O)(C(C)=NO)CC3OC1CC(N)C(O)C(C)O1 (configuration not stated)	x	-206	8	-18	166*	37
CCCCCCCCCCCCCCCC[N+](C)(C)C	1	4	8	66*	-2	4
Cc1cccc(N2C(=O)/C(=C/c3ccc(N4CCN(C)CC4)o3)C(=O)NC2=S)c1C	9	-45	-26	-29	89*	51*
Nc1ccc2nonc2c1[N+](=O)[O-]	3	-131	9	-31	102*	70*
N#CC1c2ccccc2-n2nncc2CN1Cc1cc(Cl)cc(Cl)c1 (configuration not stated)	x	-14	-12	-12	-3	-1
CCc1ccccc1N1C(=O)/C(=C/c2ccc(N3CCN(C)CC3)o2)C(=O)NC1=S	1	-41	-20	-31	65*	55*
O=[N+]([O-])c1[nH]cnc1Br	x	-21	3	11	1	1
CN(C)c1ccc(-[n+]2c(-c3ccccc3)cc(-c3ccccc3)cc2-c2ccccc2)cc1	x	x	x	-80	x	1
CC(C)CNP(=S)(c1ccccc1)C(C)(C)C (configuration not stated)	-1	-1	6	66*	6	-1
N#CC1c2ccccc2-n2nncc2CN1C(=O)CCc1ccccc1 (configuration not stated)	x	-2	-4	-1	0	15
O=C(c1cc(Cl)cc(Cl)c1)N1Cc2ccccc2-n2nncc2C1	x	x	x	5	x	-2
